# Values without a mark were called inactive. Activity calls are given as the source filed them. Calls follow the shape of the full dose curve. Numbered stars: 1 amine (or outer) side, 2 acyl side, 3 side chain; on linkers, the order of the positions; unused ones are H or OH. Bridge positions count the residues as written; N and C are the ends. Square brackets hold non-standard residues; d marks the D form. Peptide text beside a SMILES is read from it. I, II: the chains in the order shown. Actinocin(9to1) = Cc1c2oc3c(C)ccc(C(=O)[*:1])c3nc-2c(C(=O)[*:2])c(N)c1=O; NMeV = CN[CH](C(=O)O)C(C)C; Orn = NCCC[C@H](N)C(=O)O; Sar = CNCC(=O)O
# Assay: qHTS profiling of Chloroquine Analogs as inhibitors of Plasmodium falciparum (DD2) proliferation
# Conditions: Potency: Plasmodium falciparum Dd2 proliferation inhibition; series mostly up to 28.7 µM; activity change, negative = inhibition: at the top concentration
# Description: Plasmodium falciparum is a virulent malarial parasite that kills 1-2 million people worldwide each year. Transmitted by mosquitoes, the sporozoite form of the parasite enters the blood stream to infect hepatocytes, where they become merozoites that infect red blood cells (erythrocytes). Within erythrocytes, merozoites begin a […] cycle of growth and division, after which the parasite is released to infect new red blood cells. Gametocytes, which form within erythrocytes as well, circulate in the bloodstream and are ingested by the mosquito, thereby completing the life cycle. To profile malarial isolates for differential chemical responses and to identify inhibitors of malarial growth, an assay that measures P. falciparum growth and replication within erythrocytes was employed. This assay uses a DNA binding fluorescent dye (SYBR Green) to detect parasite DNA following cell lysis. Because mature erythrocytes lack DNA, only Plasmodium-derived DNA is detected.
# The SYBR Green viability assay was adapted from a method described previously (Plouffe et al., 2008). For screening 3 ul culture medium was dispensed into 1536 well black clear bottom plates (Aurora Biotechnologies) using a Multidrop Combi (Thermo Fisher Scientific Inc.), 23 nL compounds in DMSO were added by a pin tool (Kalypsys), and 5 ul of erythrocytes infected with P. falciparum (0.3% parasitemia, 2.5% hematocrit final concentration) were added. The plates were incubated at 37 C in a humidified incubator in 5% CO2 for 72 h, and 2 ul lysis buffer (20 mM Tris HCl, 10 mM EDTA, 0.16% saponin, 1.6% triton X, 10X SYBR Green I supplied as 10,000X […] by Invitrogen) was added to each well. The plates were mixed for 25 sec with gentle shaking and incubated overnight at room temperature in the dark. The following morning, fluorescence intensity at 485(14) nm excitation and 535(25) nm emission wavelengths was measured on an EnVision (Perkin Elmer) plate reader. Plate reads were normalized relative to the control inhibitor (0.29 uM artemisinin) and vehicle (DMSO) wells present on each plate and then corrected by an algorithm using vehicle-only control plates at the beginning and end of the compound plate stack.
SMILES,"activity change, negative = inhibition",Potency
C[C@H]1Cc2c([nH]c3cc(Cl)c(F)cc23)[C@@]2(N1)C(=O)Nc1ccc(Cl)cc12,-103%,–
CN([C@@H](Cc1ccc(OS(=O)(=O)c2cccc3cnccc23)cc1)C(=O)N1CCN(c2ccccc2)CC1)S(=O)(=O)c1cccc2cnccc12,200%,–
CN(C)CCOC(c1ccccc1)c1ccccc1,–,1.5 µM (active)
CO[C@H]1O[C@@H]2O[C@@]3(C)CC[C@@H]4[C@@H](C)CC[C@@H]([C@H]1C)[C@@]24OO3,172%,–
OB1OCc2cc(F)ccc21,5.84%,–
CCc1ccc(OCc2ccccc2C(=O)Nc2ccc3nc(C)cc(N)c3c2)cc1,-100%,–
C[C@H]1c2cccc(O)c2C(O)=C2C(=O)[C@]3(O)C(O)=C(C(N)=O)C(=O)[C@@H](N(C)C)[C@@H]3[C@@H](O)[C@@H]21,-96.4%,–
Cc1cccc(C)c1NC(=O)C(C)N (stereo not given),-16% [at 14.2 µM],–
COc1cc2c(cc1C(F)(F)F)N(C(=O)Nc1cc(F)cc(-c3cccnc3)c1)CC2,177%,–
C[C@@H]1[C@@H](CC(C[C@H]2O[C@@H]3O[C@]4(C)CC[C@@H]5[C@H](C)CC[C@@H]([C@H]2C)[C@@]35OO4)C(=O)NCc2ccc(F)cc2)O[C@@H]2O[C@]3(C)CC[C@H]4[C@H](C)CC[C@@H]1[C@@]24OO3 (stereo not given in full),-100%,–
CC[C@@H](C)[C@H]1O[C@]2(CC[C@H]1C)C[C@@H]1C[C@@H](CC=C(C)[C@@H](O[C@H]3C[C@H](OC)[C@@H](O[C@H]4C[C@H](OC)[C@@H](O)[C@H](C)O4)[C@H](C)O3)[C@@H](C)C=CC=C3CO[C@@H]4[C@H](O)C(C)=C[C@@H](C(=O)O1)[C@]34O)O2,-103%,–
C[C@H]1[C@@H](OC(=O)CCC(=O)O)O[C@@H]2OC3(C)CC[C@H]4[C@H](C)CC[C@@H]1[C@@]24OO3,-102%,–
CSc1cccc(NC(=O)CC[C@H]2O[C@@H]3O[C@]4(C)CC[C@H]5[C@H](C)CC[C@@H]([C@@H]2C)[C@@]35OO4)c1,–,0.0266 µM (active)
CN1C[C@H](C(=O)N[C@]2(C)O[C@@]3(O)[C@@H]4CCCN4C(=O)[C@H](Cc4ccccc4)N3C2=O)C[C@@H]2c3cccc4[nH]cc(c34)C[C@H]21,180%,–
CC[C@H]1OC(=O)[C@H](C)[C@@H](O[C@H]2C[C@@](C)(OC)[C@@H](O)[C@H](C)O2)[C@H](C)[C@@H](O[C@@H]2O[C@H](C)C[C@H](N(C)C)[C@@H]2O)[C@](C)(O)C[C@@H](C)CN(C)[C@H](C)[C@@H](O)[C@]1(C)O,-94.5%,–
COc1ccc2nc3cc(Cl)ccc3c(Nc3cc(CN4CCCC4)c(O)c(CN4CCCC4)c3)c2n1,-103%,–
COc1ccc(CCN(C)CCCC(C#N)(c2ccc(OC)c(OC)c2)C(C)C)cc1OC (stereo not given),178%,–
CC(CNC1CCCCC1)OC(=O)c1ccccc1 (stereo not given),-39.4% [at 14.2 µM],–
"Cc1c2oc3c(C)ccc(C(=O)NC4C(=O)NC(C(C)C)C(=O)N5CCCC5C(=O)N(C)CC(=O)N(C)C(C(C)C)C(=O)OC4C)c3nc-2c(C(=O)NC2C(=O)NC(C(C)C)C(=O)N3CCCC3C(=O)N(C)CC(=O)N(C)C(C(C)C)C(=O)OC2C)c(N)c1=O (stereo not given) (I: TVP[Sar][NMeV] / II: TVP[Sar][NMeV]; ester I:1-I:C, II:1-II:C; linker I:N-II:N via Actinocin(9to1); configuration not given here)",–,0.0024 µM (active)
C[C@@H]1Cc2c([nH]c3cc(Cl)c(F)cc23)[C@]2(N1)C(=O)Nc1ccc(Cl)cc12,-101%,–

SMILES,"activity change, negative = inhibition",Potency
Oc1cc(Cl)ccc1Oc1ccc(Cl)cc1Cl,–,3.35 µM (active)
CCCCN(CCCC)CCC(O)c1cc2c(Cl)cc(Cl)cc2c2cc(C(F)(F)F)ccc12 (stereo not given),210% [at 14.2 µM],–
CC1=CC(=O)c2ccccc2C1=O,-98.6%,–
COCC(=O)O[C@]1(CCN(C)CCCc2nc3ccccc3[nH]2)CCc2cc(F)ccc2[C@@H]1C(C)C,-101%,–
CC(C)C[C@@H]1NC(=O)[C@H](CCCN)NC(=O)[C@H](C(C)C)NC(=O)[C@@H]2CCCN2C(=O)[C@@H](Cc2ccccc2)NC(=O)[C@H](CC(C)C)NC(=O)[C@H](CCCN)NC(=O)[C@H](C(C)C)NC(=O)[C@@H]2CCCN2C(=O)[C@@H](Cc2ccccc2)NC1=O (cyclo(V[Orn]L[dF]PV[Orn]L[dF]P)),–,0.0007 µM (active)
CN(C)c1ccc2nc3ccc(=[N+](C)C)cc-3sc2c1,–,0.0069 µM (active)
C=Cc1c(C)c2cc3nc(cc4[nH]c(cc5nc(cc1[nH]2)C(C)=C5CCC(=O)OC)c(CCC(=O)O)c4C)[C@@]1(C)C3=CC=C(C(=O)OC)[C@H]1C(=O)OC,–,0.359 µM (active)
C#C[C@]1(O)CC[C@@H]2[C@H]3CCC4=CC(=O)CC[C@H]4[C@H]3C(=C)C[C@@]21CC,-96.6%,–
CN1CC[C@H](CN2c3ccccc3Sc3ccccc32)C1,-70.9%,–
CNCCC(Oc1ccccc1OC)c1ccccc1 (stereo not given),-94%,–
C[C@@H]1CC[C@H]2[C@@H](C)C(=O)O[C@@H]3OC4(C)CC[C@@H]1C32OO4 (stereo not given in full),171% [at 57.5 µM],–
CN(C)CC/C=C1\c2ccccc2COc2ccccc21,–,1.43 µM (active)
COc1cccc(CCc2ccccc2OCC(CN(C)C)OC(=O)CCC(=O)O)c1 (stereo not given),–,0.943 µM (active)
CC(C)N=C(N)N=C(N)Nc1ccc(Cl)cc1,190%,–
CCN(CC)CCCC(C)Nc1ccnc2cc(Cl)ccc12 (stereo not given),193%,–
C[C@@H]1CCC2[C@@H](C)[C@@H](O)O[C@@H]3O[C@@]4(C)CC[C@@H]1[C@@]23OO4 (stereo not given in full),-102%,–
C/C(=C\c1csc(C)n1)[C@@H]1C[C@@H]2O[C@]2(C)CCC[C@H](C)[C@H](O)[C@@H](C)C(=O)C(C)(C)[C@@H](O)CC(=O)O1,24.3%,–
CCc1nc(N)nc(N)c1-c1ccc(Cl)cc1,-2.13%,–
O=CN(O)CCCP(=O)(O)O,-91.1%,–
COc1cc(NC(C)CCCN)c2ncccc2c1 (stereo not given),193% [at 14.2 µM],–

# — PubChem BioAssay AID743326 (National Center for Advancing Translational Sciences (NCATS), 2014)
